Results taken from PubChem BioAssay (NCI).
This is part of a sample that, as a whole, favours compounds with a hit. Of some 83,000 tested, about 20% had one in any assay.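 Treatment: one concentration, 48 hours, 96-well format. Scoring: percent growth, with anything below 10 considered active.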 A number with no mark means an inactive call. Activity calls are given as the source filed them.

Columns and labels:
Assay in all cases: NCI-60 one-dose screen, 48 h (100 = growth as untreated, 0 = no growth, -100 = all killed)
Conditions in all cases: 10 µM unless noted
SR leukemia = test system: SR leukemia
RPMI-8226 leukemia = test system: RPMI-8226 leukemia
OVCAR-8 ovarian = test system: OVCAR-8 ovarian
OVCAR-5 ovarian = test system: OVCAR-5 ovarian
OVCAR-4 ovarian = test system: OVCAR-4 ovarian
SK-OV-3 ovarian = test system: SK-OV-3 ovarian
IGROV1 ovarian = test system: IGROV1 ovarian
OVCAR-3 ovarian = test system: OVCAR-3 ovarian
HS 578T breast = test system: HS 578T breast
NCI/ADR-RES ovarian = test system: NCI/ADR-RES ovarian

SMILES	growth (SR leukemia)	growth (RPMI-8226 leukemia)	growth (OVCAR-8 ovarian)	growth (OVCAR-5 ovarian)	growth (OVCAR-4 ovarian)	growth (SK-OV-3 ovarian)	growth (IGROV1 ovarian)	growth (OVCAR-3 ovarian)	growth (HS 578T breast)	growth (NCI/ADR-RES ovarian)
O=C1C(=O)c2cccnc2-c2ncccc21	-45.5% (active)	-29.7% (active)	-33% (active)	-57.6% (active)	-100% (active)	-32.8% (active)	-53.8% (active)	-100% (active)	-47.5% (active)	-96.3% (active)
Oc1ccc(Cl)cc1C(c1cc(Cl)ccc1O)C(Cl)(Cl)Cl	-25.2% (active)	11.5%	29.6%	8.25% (active)	20.6%	32%	56%	-16.9% (active)	0.476% (active)	4.17% (active)
COc1cc(/C=C2\SC(=S)N(/C=C/c3nc4ccccc4[nH]c3=O)C2=O)cc(OC)c1OC	63.6%	86.2%	86.4%	88.3%	84.5%	76.3%	89.8%	89.4%	74.4%	86.6%
Clc1ccccc1C(c1ccccc1)(c1ccccc1)n1ccnc1	19.2%	18.7%	29.1%	57.8%	33.2%	69.3%	55.5%	29.3%	58.2%	33.1%
O=C(Nc1cccc(C(F)(F)F)c1)Oc1ccc(Cl)c2cccnc12	-1.87% (active)	-37.9% (active)	-11.1% (active)	87.7%	-0.489% (active)	95.8%	5.79% (active)	-56.3% (active)	17.4%	4.64% (active)
Oc1ccccc1N=Cc1ccccc1	79.2%	62.9%	84%	104%	107%	104%	94.5%	76.2%	108%	84.6%
COc1cc([C@@H]2c3cc4c(cc3[C@H](OC3OC5COC(c6ccccc6)OC5C(O)C3O)[C@H]3COC(=O)[C@H]23)OCO4)cc(OC)c1OC (stereo not given in full)	-25.4% (active)	-21.4% (active)	29.4%	38.1%	45.3%	83.1%	-45.7% (active)	61.8%	-30% (active)	-38.9% (active)
CCN(CC)CCNC(Cc1ccccc1)c1ccc(OCc2ccccc2)cc1 (stereo not given)	24.7%	34.8%	79.7%	56.2%	66.7%	83.1%	57.7%	95.4%	70.8%	76.1%
CC(C)(C)c1ccc(O)c(Br)c1	106%	85%	103%	98.1%	101%	120%	111%	99.2%	96.4%	100%
C=C(C(N)=O)C(N)C(=O)O (stereo not given)	83.4%	104%	108%	113%	115%	112%	99.8%	105%	114%	112%
CCCCCCCCCCCCCCCC[N+]1(C)CCCC1c1cccnc1 (stereo not given)	42.7%	21%	38.4%	48.4%	47.1%	60.5%	42.3%	38.3%	80.2%	87.8%
O=S(=O)(O)c1cnccn1	110%	104%	107%	96.6%	113%	89.6%	105%	103%	112%	102%
CCCCC(C=O)(C=C=C(C)C)CC (stereo not given)	108%	98%	98.5%	98.3%	96.5%	98%	110%	107%	112%	106%
O=C(Cc1ccccc1)C(F)(F)F	94.7%	106%	103%	99.5%	106%	101%	101%	101%	111%	104%
Cc1nnc(N/N=C/c2ccc([N+](=O)[O-])o2)[nH]c1=O	8.26% (active)	42.1%	21.1%	-2.06% (active)	29.4%	10.4%	21%	-7.14% (active)	22%	8.65% (active)
O=C(c1ccccc1)C(Br)C(Br)c1ccccc1 (stereo not given)	31.4%	-3.12% (active)	78.8%	104%	90.2%	115%	-22.3% (active)	-10.9% (active)	104%	117%
CCCCCCCCCCCC(=O)OC(C)C(=O)NCCCC (stereo not given)	85.7%	104%	100%	107%	108%	102%	107%	107%	101%	101%
Oc1ccc2c(c1)CCc1ccccc1-2	104%	105%	106%	92.4%	90.9%	105%	116%	112%	96.8%	114%
O=C1C=Cc2ccccc2/C1=C/c1nc(-c2ccccc2)oc1O	91.1%	104%	94.7%	97.2%	85.2%	86.6%	71.8%	91.6%	102%	85.7%
CN(C)c1ccc(C(C#N)(c2ccccc2)c2ccc(N(C)C)cc2)cc1	15.9%	14.9%	23.4%	106%	83.5%	92.5%	83%	72.3%	33.2%	73.8%
CCCCCC/C=C1\CCC(CN2CCCC2)C1=O (stereo not given)	43.5%	-12.2% (active)	106%	135%	109%	110%	113%	103%	96.3%	105%
O=[N+]([O-])c1cc(-c2ccccc2)c(O)c([N+](=O)[O-])c1	80.4%	38.9%	91.7%	94.6%	62.6%	83%	106%	69.7%	84.4%	94.7%
CN(C)CCN(C)CC(C)(C)C(=O)/C=C/c1ccc(Cl)c(Cl)c1	-25.9% [100 µM] (active)	-30.6% [100 µM] (active)	-86.5% [100 µM] (active)	-93.4% [100 µM] (active)	-98.5% [100 µM] (active)	-97.7% [100 µM] (active)	-92.2% [100 µM] (active)	-98.4% [100 µM] (active)	-39.5% [100 µM] (active)	-47.2% [100 µM] (active)
CC(=O)OC1CC2CCC1(C)C2(C)C (stereo not given)	97.6%	108%	98.9%	94.9%	113%	111%	106%	103%	103%	108%
O=C(Nc1ccc(Cl)c(Cl)c1)Nc1ccccc1O	87%	18.8%	67.1%	98.7%	67.1%	89.2%	72.7%	79.6%	106%	63.8%
O=[N+]([O-])CC(O)c1ccccc1 (stereo not given)	88.2%	89.7%	97.7%	95.7%	93.8%	118%	112%	121%	125%	101%
